Experimental data taken from PubChem BioAssay (NCI).
Several values for one entry are separate records, joined by “and”; a condition that tells them apart may be missing. Identical values can stand only once. The panel holds about 79,000 compounds, 15% with a hit somewhere; the sample as a whole holds those more often. Activity calls are given as the source filed them. Cut-off read from the data, not from the text of the source: active = growth inhibition above about 70%; inactive = the rest.

What was measured:
[1] = NCI Yeast Anticancer Drug Screen. Data for the rad50 strain (AID 155);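 note: 0% = growth of vehicle-only cultures of the same strain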; settings: S. cerevisiae rad50 strain growth inhibition, stronger effect = higher value; at 50.0 µM unless noted
Summary of the method: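 Inhibition values express reduced yeast growth in compound-treated cultures relative to vehicle-treated controls.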

[2] = NCI Yeast Anticancer Drug Screen. Data for the mec2-1 strain (AID 157); settings: S. cerevisiae mec2-1 strain, stronger effect = higher value; at 50.0 µM unless noted
Summary of the method: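 Yeast mec2-1 mutant treated with compound. Readout: growth inhibition vs vehicle controls.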

[3] = NCI Yeast Anticancer Drug Screen. Data for the sgs1 mgt1 strain (AID 161);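 note: 0% = growth of cultures given vehicle only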; settings: S. cerevisiae sgs1 mgt1 strain, stronger effect = higher value; at 50.0 µM unless noted
Summary of the method: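 Read-out: growth inhibition vs vehicle controls. Cells: mutant yeast strain deficient in DNA damage repair.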

[4] = NCI Yeast Anticancer Drug Screen. Data for the cln2 rad14 strain (AID 165);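 note: 0% = growth equal to vehicle treated cultures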; settings: S. cerevisiae cln2 rad14 strain, stronger effect = higher value; at 50.0 µM unless noted
Summary of the method: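 cln2 rad14 yeast strain; compound exposure; growth inhibition read vs vehicle controls.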

[5] = NCI Yeast Anticancer Drug Screen. Data for the bub3 strain (AID 167); settings: S. cerevisiae bub3 mutant strain, stronger effect = higher value; at 50.0 µM unless noted
Summary of the method: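 Steps: expose the mutant yeast strain to compound; grow alongside vehicle-treated cultures; measure growth; express inhibition against the vehicle cultures.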

[6] = NCI Yeast Anticancer Drug Screen. Data for the mlh1 rad18 strain (AID 175); settings: S. cerevisiae mlh1 rad18 strain growth inhibition, stronger effect = higher value; at 50.0 µM unless noted
Summary of the method: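 Yeast w/ defined DNA-repair lesions; compound exposure; growth vs vehicle controls → % inhibition.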

Measured: growth inhibition

C=C1[C@@H](O)C[C@@H]2C[C@@]3(C)[C@H](C(C)(C)C[C@@H]3O)C12O (some centres undefined)
inactive: [1] -4.25% | [2] -17.5% | [3] -20.9% | [4] 5% | [5] -19% | [6] -20.2%

Cn1cc2c([N+](=O)[O-])cccc2n1
inactive: [1] 5.35% | [2] 3.75% | [3] 14.7% | [4] -4.6% | [5] -0.9% | [6] 13.2%

O=C(N/N=C(\c1nc2ccc(Cl)cc2[nH]c1=O)C(O)c1ccccc1Cl)c1ccncc1 (centres undefined)
inactive: [1] 16.6% | [2] 20% | [3] 8.7% | [4] 18.7% | [5] 30.9% | [6] 37%

O=C1c2ccccc2CCC1c1ccccc1 (centres undefined)
inactive: [1] -1.65% | [2] -0.7% | [3] -5.2% | [4] -1.05% | [5] -10.7% | [6] -23.4%

Oc1[nH]c2ccccc2c1N=NC(=S)Nc1ccccc1
inactive: [1] 12.6% | [2] 2.5% | [3] -2.3% | [4] -13.1% | [5] -11.4% | [6] -4.75%

Cc1ccc(C)c(NC(=O)c2cccc(C(=O)Nc3cc(C)ccc3C)c2)c1
inactive: [1] -13.1% | [2] 0.45% | [3] -4.3% | [4] 8.05% | [5] 7.95% | [6] 7%

COC(=O)C(C(=O)OC)C1CCCC(=O)C1 (centres undefined)
inactive: [1] -2.3% | [2] -10% | [3] -10.6% | [4] -6.7% | [5] -24.7% | [6] 13.8%

CC1CCC(C(C)C)C(NNC(N)=O)C1 (centres undefined)
inactive: [1] 39.5% and 9.65% | [2] 12.7% and 3.8% | [3] 5% and 6.8% | [4] 14.3% and 3.4% | [5] 45% and -0.95% | [6] 15.9% and 9.6%

CC(O)(c1ccccc1)c1ccccc1
inactive: [1] -13.3% | [2] -1.75% | [3] -25.6% | [4] -16.8% | [5] -2.3% | [6] -33.3%

c1ccc(-c2cnoc2-c2ccccc2)cc1
inactive: [1] 14% | [2] 17.6% | [3] 7.15% | [4] -19.8% | [5] -18.7% | [6] 8.3%

C/C(CC(=O)Nc1cc(C)ccc1C)=N\NC(=O)c1ccncc1
inactive: [1] 11.8% | [2] -0.4% | [3] 10.7% | [4] 22.7% | [5] -0.75% | [6] 1.15%

CCOC(=O)C(CC(C)C)NC(=O)c1ccc(C)c(OCc2ccccc2)c1[N+](=O)[O-] (centres undefined)
inactive: [1] 17.9% | [2] -8.75% | [3] 37.9% | [4] 0.6% | [5] 11.6% | [6] -3.9%

C#CCN(Cc1ccc2nc(-c3ccccc3)c(Cl)nc2c1)c1cc(OC)c(OC)c(OC)c1
inactive: [1] 14.8% | [2] -12.6% | [3] -16.9% | [4] -23.4% | [5] -26.1% | [6] 4.75%

CN1N=CSC12C(=O)N(c1ccccc1)C(=O)N2c1ccccc1 (centres undefined)
inactive: [1] 0.4% | [2] -1.55% | [3] 0.95% | [4] 20.1% | [5] 3.15% | [6] -14.2%

CCC(C)C(O)C(C(=O)O)C1CCCCC1 (centres undefined)
inactive: [1] 31.6% | [2] 23.2% | [3] 15.4% | [4] 39.5% | [5] 23.9% | [6] 26%

COc1cc(OC)c2c(c1)OC(c1cccnc1)C(c1ccccc1)C2=O (centres undefined)
inactive: [1] -5.2% | [2] -57.9% | [3] -5% | [4] -27.7% | [5] 12.5% | [6] 3.9%

S=C(NCc1cccc(Cl)c1)Nc1ccccc1
inactive: [1] -4.65% | [2] 27.9% | [3] 14.2% | [4] -24.9% | [5] 29.6% | [6] 24.4%

Nc1ncnc2c1ncn2C1OC(CSCC(F)(F)F)C(O)C1O (centres undefined)
inactive: [1] -4.05% | [2] -11.8% | [3] -8.65% | [4] 26.6% | [5] -7.8% | [6] -11.4%

CCCCCCCCCCCCCCCOc1ccc(OCCCCCCCCCCCC)cc1
inactive: [1] 37.8% | [2] -6.3% | [3] 16.4% | [4] -33% | [5] 4.25% | [6] 11.8%

CN(C)C(=S)Oc1c([N+](=O)[O-])cc([N+](=O)[O-])cc1C(C)(C)C
active: [1] 94% | [2] 89.9% | [3] 93.8% | [4] 78% | [5] 92.6% | [6] 95%

COc1ccc2c(c1)Cc1cc(NC(C)=O)ccc1-2
inactive: [1] -4.55% | [2] -11.2% | [3] 21.5% | [4] -47.9% | [5] 4.1% | [6] 13.1%

CCC1CC2CC(c3cc4c(cc3OC)N(C)C3C(O)(C(=O)OC)C(OC(C)=O)C5(CC)C=CCN6CCC43C65)c3[nH]c4ccccc4c3CCN(C1)C2 (centres undefined)
inactive: [1] 17.9% | [2] 14.3% | [3] 28.9% | [4] 2% | [5] 8.65% | [6] 43.4%

NC(=S)/N=C/c1c(O)c2ccccc2oc1=O
inactive: [1] -15.8% | [2] 3.95% | [3] -37.5% | [4] 3.5% | [5] -12.7% | [6] -35%

C=C(C)C1CCC2(C)C1CCC1(C)C2CCC2C3(C)C4OC(OC4=O)C(C)(C)C3CCC21C (centres undefined)
inactive: [1] -0.8% | [2] -20% | [3] 11.8% | [4] 0.1% | [5] 17.6% | [6] -53%

COc1ccc(C2NC3=C(CCCC3)N2)cc1
inactive: [1] 26.4% | [2] 4.45% | [3] -13.9% | [4] 8.3% | [5] -3.9% | [6] 32.9%

Cc1ccc(NC(=O)c2ccc(OP(=O)(O)Nc3ccc(C)cc3)cc2)cc1
inactive: [1] -22.6% | [2] -21.8% | [3] -8.05% | [4] -3.15% | [5] -5.2% | [6] -4.1%

O=[N+]([O-])c1ncccc1O
inactive: [1] 12.2% | [2] -2.75% | [3] -4.5% | [4] 9.35% | [5] 12% | [6] 15.9%

O=CC(=O)O
inactive: [1] 28.1% | [2] -19.6% | [3] 15.7% | [4] 13.7% | [5] 26.6% | [6] 25.7%

O=C(O)/C=C\C(=O)Nc1ccc2c(c1)Cc1cc(O)ccc1-2
inactive: [1] 7.95% | [2] 30.8% | [3] 17.8% | [4] 25.7% | [5] 21.9% | [6] -0.3%

COc1ccccc1C(=O)NCC1CCCN2CCCCC12 (centres undefined)
inactive: [1] 6.5% | [2] -6.95% | [3] 14.9% | [4] -6.5% | [5] 0.7% | [6] -45.4%

Cc1[nH]c(=O)nc(N/N=C/c2ccc(Cl)cc2)c1C(=O)NC(C)(CO)CO
inactive: [1] -30.6% | [2] -14.6% | [3] -43.5% | [4] -10.4% | [5] 16.7% | [6] -3.45%

Cc1ccccc1-c1nc2c(N)nc(N)nc2nc1N
inactive: [1] -4.2% | [2] -12.8% | [3] -23.6% | [4] -18.9% | [5] -36.9% | [6] -62%

O=C(NCC1CC1)c1cccs1
inactive: [1] -41.4% | [2] -50.9% | [3] -18.9% | [4] -23.6% | [5] -21.6% | [6] -50.4%

Clc1ccc2[nH]ncc2c1
inactive: [1] 8.9% | [2] -36.1% | [3] -5.9% | [4] -7.95% | [5] 7.55% | [6] 18.1%

CCC1([N+](=O)[O-])COC(CCc2ccccc2)OC1 (centres undefined)
inactive: [1] 6.3% | [2] -20.9% | [3] 10.8% | [4] -30.1% | [5] -0.25% | [6] -19.9%

O=CNc1nc[nH]c1-c1noc(=O)[nH]1
inactive: [1] -2.75% | [2] -9.5% | [3] -3.5% | [4] -23.9% | [5] -10.8% | [6] -6.8%

CNCCc1cn(C2OC(CO)C(O)C(O)C2O)cn1 (centres undefined)
inactive: [1] -7.15% | [2] -17.6% | [3] -22.3% | [4] -40.9% | [5] -28.4% | [6] -13.3%

O=C(/C(=C1\SS/C(=C(/C(=O)c2ccccc2)c2ccccc2)S1)c1ccccc1)c1ccccc1
inactive: [1] 34.6% | [2] 14.6% | [3] 17.7% | [4] 7.3% | [5] 5.75% | [6] 6.45%

N#CC1(c2ccccc2)CCC1
inactive: [1] 4.85% | [2] -24.9% | [3] 7.5% | [4] 16.6% | [5] 6.4% | [6] 5.1%
